# Reference: PubChem BioAssay AID504327 (National Center for Advancing Translational Sciences (NCATS), 2011)
# Among all 390,000 compounds or so, about 820 (0.21%) were called active. About 3% were inconclusive and are not listed. This is one part of a sample in which actives are shown more often than they occur. Values without a mark were called inactive. The call rests on the fitted dose curve; in most records, active means well fitted inhibition curve with a large enough effect; inconclusive means small, poorly fitted or top-dose-only effect, or another doubt; inactive means no such curve, though single readings can be large or run the other way.
# Molecular target: Histone acetyltransferase KAT2A (Homo sapiens) (UniProt Q92830)
# Sequence (Q92830 whole entry, looked up): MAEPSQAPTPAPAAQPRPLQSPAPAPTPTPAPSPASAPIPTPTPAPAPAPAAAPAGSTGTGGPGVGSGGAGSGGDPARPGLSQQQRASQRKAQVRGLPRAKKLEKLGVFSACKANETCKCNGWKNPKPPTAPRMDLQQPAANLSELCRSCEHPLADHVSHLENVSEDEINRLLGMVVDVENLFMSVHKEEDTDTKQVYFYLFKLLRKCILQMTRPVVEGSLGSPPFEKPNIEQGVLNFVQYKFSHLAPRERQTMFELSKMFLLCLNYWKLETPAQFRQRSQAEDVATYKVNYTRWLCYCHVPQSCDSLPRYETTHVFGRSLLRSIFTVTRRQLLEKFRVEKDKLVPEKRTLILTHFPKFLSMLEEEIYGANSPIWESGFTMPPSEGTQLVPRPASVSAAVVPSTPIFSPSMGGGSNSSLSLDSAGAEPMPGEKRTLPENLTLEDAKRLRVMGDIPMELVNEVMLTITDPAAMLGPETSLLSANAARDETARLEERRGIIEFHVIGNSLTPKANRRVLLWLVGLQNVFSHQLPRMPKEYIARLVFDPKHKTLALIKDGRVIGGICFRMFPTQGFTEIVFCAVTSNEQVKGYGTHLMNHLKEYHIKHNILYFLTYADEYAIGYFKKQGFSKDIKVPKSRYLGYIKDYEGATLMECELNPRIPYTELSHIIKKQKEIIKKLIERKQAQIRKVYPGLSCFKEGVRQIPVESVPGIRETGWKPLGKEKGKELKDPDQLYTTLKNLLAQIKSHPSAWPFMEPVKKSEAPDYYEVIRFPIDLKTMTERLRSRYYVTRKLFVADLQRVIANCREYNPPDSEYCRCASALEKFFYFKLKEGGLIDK
# Assay: qHTS Assay for Inhibitors of GCN5L2
# Conditions: GCN5L2 HAT assay, ThioGlo1 CoA-SH fluorescence; series mostly up to 58.9 µM; activity change, negative = inhibition: at the top concentration
# Source text: Histone acetyltransferase (HAT) enzymes transfer a […] group from acetyl-coenzyme A to the epsilon-amino group of conserved lysine residues of N-terminal histone tails. Acetylation results in charge neutralization of this positively charged amino acid, decreasing interactions with the […] backbone and making the DNA more accessible for transcription. HATs have been recognized as an emerging drug target for treatment of cancer, diabetes, asthma, chronic obstructive pulmonary disease, cardiac disease, and viral infection. Protein identified with HAT activity include the […] like 2 (GCN5L2, a.ka. Histone acetyltransferase KAT2A) which acetylates histone H3 at Lys9, 14, 18, 13, and to lesser extent histones H4 and H2B. This activates transcription of the gene by modulating chromatin structure and installing the acetyllysine recognition mark for bromodomain-containing coactivator proteins.
# A quantitative high throughput screen was developed to identify small molecule inhibitors. The assay is based on the principle that it measures formation of reduced CoA with the pro-fluorescent maleimide derivative ThioGlo1 that becomes fluorescent upon reaction with the free thiol of CoA.
# A large number of artifacts are expected in this primary screen, compounded by the assay format (fluorescent artifacts) and by the high top concentration tested for each substance. This BioAssay data deposition should be used with caution, and counterscreen and secondary assay validation is essential since very few actives from the primary screen are expected to be true inhibitors of GCN5L2.
# [2] Yasgar, et al. Compound Management for Quantitative High-Throughput Screening. JALA. 2008 Apr;13(2):79-89.
# [3] Inglese, et al. Quantitative high-throughput screening: a titration-based approach that efficiently identifies biological activities in large chemical libraries. Proc Natl Acad Sci. 1;103(31):11473-8. 2006. PMID: 16864780
# NIH Molecular Libraries Probe Production Network [MLPCN]
# NIH Chemical Genomics Center [NCGC]
# Structural Genomics Consortium (SGC)
# To each well of a 1,536w plate, 3ul of GCN5L2 (final concentration 20nM, in 50mM HEPES, 0.1mM EDTA (pH 7.5), 0.01% Tween-20 buffer) are added using a Kalypsys dispenser. Only buffer is added to some wells as a control. A Kalypsys pin-tool transferred 23nl of library compound solution in DMSO to each well, as well as the control inhibit garcinol. . Following a 15 min incubation of enzyme with compounds at room temperature, 1ul mixture of ThioGlo1 (50uM final), H3(1-25) peptide (75uM final), and Acetyl-CoA (70uM final) is added. Plates are read immediately on the ViewLux (PerkinElmer) (Ex340nm/Em540nm) for a 0 min read, incubated for 20 min at room temperature, and read again on the ViewLux with the same settings. The initial read was carried out to identify compounds that are potentially fluorescent.
# On the % scale 0 is the no-effect control and ±100 the full control effect; potency means the concentration at half of the fitted maximal effect.
SMILES,"activity change, negative = inhibition",Potency
COc1ccc(CNc2ncnc3ccc(-c4cccnc4)cc23)c(OC)c1,-12.1%,
COCCn1c(=O)c(-c2cccs2)nc2cncnc21,-22.2%,
O=c1ccn([C@@H]2O[C@H](COP(=O)(O)OP(=O)(O)OP(=O)(O)O)[C@@H](O)[C@H]2O)c(=O)[nH]1,2.08%,
COc1ccc(C(=O)N2CCC3(CCCN(C(c4ccccc4)c4ccccc4)C3)CC2)cc1,-8.68%,
CNc1ncnc2ccc(-c3cccc(NS(C)(=O)=O)c3)cc12,-6.27%,
O=C(c1cc(C(F)(F)F)cc(C(F)(F)F)c1)N1CCC[C@@]2(CCN(c3ccccn3)C2)C1,-8.29%,
CCCCC/C=C\CC1OC1CCCCCCCC(=O)O (stereo unspecified),13.4%,
COCCn1c(=O)c(-c2ccccc2)nc2cnc(N3CCOCC3)nc21,-22.9%,
CC(C)(O)CCC(O)[C@@](C)(O)C1CC[C@]2(O)C3=CC(=O)C4CC(O)C(O)C[C@]4(C)C3CC[C@]12C (stereo partly specified),2.5%,
CCOc1ccc(NC(=O)c2ncoc2-c2ccco2)cc1,-0.384%,
CCCc1cc(=S)n2c([nH]c3ccccc32)c1C#N,,22.4 µM (active)
O=C(Nc1ccc(O)cc1)c1ccccc1O,-15.8%,
CC(=O)N(c1ccc2oc(=O)sc2c1)S(=O)(=O)c1ccc(C)cc1,-8.64%,
CC(C)c1ccc(Cn2c(COc3ccccc3)nc3ccccc32)cc1,-16.6%,
CS(=O)(=O)N1CCC2(CC1)CN(Cc1ccccc1)C2,-8.7%,
COc1ccccc1CNC(=O)c1ccc(N(C)S(=O)(=O)c2ccc(C)cc2)cc1,-9.17%,
COc1ccc(CNc2ncncc2-c2ccccc2C)c(OC)c1,-21.1%,
CCN(Cc1ccncc1)C(=O)[C@@H](CO)c1ccccc1,7.28% [at 21.4 µM],
CC[C@H](C)[C@H](NC(=O)[C@@H](N)CCC(=O)O)C(=O)N[C@@H](CC(C)C)C(=O)N[C@@H](CC(=O)O)C(=O)N[C@H](C(=O)N1CCC[C@H]1C(=O)N[C@@H](CO)C(=O)N[C@H](C(=O)O)[C@@H](C)O)C(C)C,21.2%,
CCOCCOC(=O)C(C)Oc1ccc(Oc2ncc(C(F)(F)F)cc2Cl)cc1 (stereo unspecified),0%,
O=C(c1ccc(S(=O)(=O)N2CCCC2)cc1)N1CCN(c2ccccc2F)CC1,-15.7%,
CN1CCN2c3ccccc3Cc3ccccc3[C@@H]2C1,-1.21% [at 21.4 µM],

SMILES,"activity change, negative = inhibition",Potency
COc1cccc(Cn2c(=O)cnc3cncnc32)c1,-10.4%,
CC1=C(/C=C/C(C)=C/C=C/C(C)=C/C=C/C=C(C)/C=C/C=C(C)/C=C/C(=O)[C@]2(C)C[C@@H](O)CC2(C)C)C(C)(C)C[C@H](O)C1,-12.7%,
CCNc1ncc2nc(CCc3ccccc3)c(=O)n(-c3ccc(OC)cc3)c2n1,2.19%,
O=c1c(CCc2ccccc2)nc2cncnc2n1C1CC1,0.326%,
CC(C)(O/N=C(\C(=O)N[C@@H]1C(=O)N2C(C(=O)[O-])=C(C[n+]3ccccc3)CS[C@@H]12)c1csc(N)n1)C(=O)O,-8.44% [at 21.4 µM],
FC(F)(F)C1CCCN(c2nsc3ccccc23)C1 (stereo unspecified),,2.82 µM (active)
COc1ccccc1CNc1ncnc2ccc(-c3c(C)noc3C)cc12,-14.3%,
CC(C)=CCC/C(C)=C/CC/C(C)=C/CC/C(C)=C/CO,,inactive
C[C@H]1CCC[C@@]2(C)CCCC[C@]12O,-21.9%,
COc1cc2c(cc1OC)[C@@H](Cc1cc(OC)c(OC)c(OC)c1)[N+](C)(CCCOC(=O)CC/C=C/CCC(=O)OCCC[N+]1(C)CCc3cc(OC)c(OC)cc3[C@H]1Cc1cc(OC)c(OC)c(OC)c1)CC2 (stereo partly specified),-0.503%,
Cn1cc(-c2nc3cnc(N4CCNCC4)nc3n(CCC#N)c2=O)c2ccccc21,-38.3%,
O=C(c1cccnc1)N(c1cc2sc(=O)oc2c2ccccc12)S(=O)(=O)c1ccccc1,,31.6 µM (active)
CC(C)NC(=O)N1CC[C@@]2(CCCN(C(=O)c3ccco3)C2)C1,-4.07%,
CC(O)COc1ccccc1 (stereo unspecified),-19.1%,
COC(=O)CC1C(C)(C)C(OC(C)=O)C2CC3=C4CC(=O)OC(c5ccoc5)[C@]4(C)CCC3[C@@]1(C)C2=O (stereo partly specified),3.09%,
O=C(Nc1cccc(C(F)(F)F)c1)c1ccc(N2CCNCC2)c([N+](=O)[O-])c1,-2.11%,
COc1ccc(-c2nc3ccc(C(=O)NCc4ccc(C)cc4)cc3nc2-c2ccc(OC)cc2)cc1,-0.354%,
CC1(C)O[C@@H]2C[C@@H]3[C@H]4C[C@@H](F)C5=CC(=O)C=C[C@]5(C)[C@@]4(F)[C@@H](O)C[C@]3(C)[C@]2(C(=O)CO)O1,-11.6%,
FCOC(C(F)(F)F)C(F)(F)F,5.6%,
CCOC(=O)c1sc(NC(=O)CSc2nc(C)cc(C(F)(F)F)n2)c(C#N)c1C,0%,
Cc1cccc(CNc2cc(-c3ccccc3Cl)ncn2)c1,-15.1%,
O=c1c(-c2cc(F)cc(F)c2)nc2cnc(Oc3ccccc3)nc2n1C[C@H]1CCCO1,-28.4%,

SMILES,"activity change, negative = inhibition",Potency
Nc1nc2c(ncn2[C@@H]2O[C@H](COP(=O)(O)OP(=O)(O)OP(=O)(O)O)[C@@H](O)C2O)c(=O)[nH]1 (stereo partly specified),-12.8%,
Cc1ccc(C)c(NC(=O)COC(=O)Cn2c(C)csc2=O)c1,-26.1%,
CC1(C)C=CC(=O)[C@]2(C)C1CC(=O)[C@]1(C)C2CC[C@@]2(C)C(c3ccoc3)OC(=O)C3OC321 (stereo partly specified),23.3%,
Cn1cc(-c2nc3cnc(N4CCNCC4)nc3n(CCc3ccccc3)c2=O)c2ccccc21,-14.4%,
CN1CCN(c2ncc3nc(-c4ccc(Cl)cc4)c(=O)n(-c4ccccc4)c3n2)CC1,-9.91%,
CC1C(O)CC2C(C(=O)O)=CO[C@@H](O[C@H]3OC(CO)C(O)C(O)C3O)C21 (stereo partly specified),2.16%,
CC1C(=O)Nc2ccc(S(=O)(=O)N3CCN(c4ccccc4F)CC3)cc2NC1=O (stereo unspecified),,39.8 µM (active)
CN(Cc1ccco1)c1ncncc1-c1ccoc1,-17%,
Oc1ccc2c(c1)OCC1c3cc4c(cc3OC21)OCO4 (stereo unspecified),4.11%,
CC(C)[C@H]1CC[C@@H](C)C[C@H]1O,5.9% [at 0.501 µM],
O=C(O)CCC(=O)O,21.2%,
O=C(c1cc(C(F)(F)F)cc(C(F)(F)F)c1)N1CCC2(CCCN(c3ccccn3)C2)CC1,-12.1%,
O=C(CN(c1cc(C(F)(F)F)ccc1Cl)S(=O)(=O)c1ccccc1)NCc1cccnc1,-8.69%,
Cc1ccc(C2C(C#N)C(C#N)N3CCCN23)cc1 (stereo unspecified),,22.4 µM (active)
Cc1ccc(/C(=C/CN2CCCC2)c2ccccn2)cc1,,inactive
O=C1C(c2ccccn2)=[N+]([O-])c2ccccc21,-19%,
O=C(Cc1ccc(S(=O)(=O)N2CCOCC2)s1)N1CCN(c2ccc(C(F)(F)F)cc2[N+](=O)[O-])CC1,-13.7%,
CC(C)(C)C(=O)Nc1ccc(-c2cn3cccnc3n2)cc1,-29.9%,
Cn1cc(-c2nc3cncnc3n(-c3ccccc3)c2=O)c2ccccc21,-4.06%,
NC(=O)c1sc(-c2ccsc2)cc1N,-5.86%,
CC(C)=CCN1CCC2(CCc3ccccc32)CC1,4.12%,
Cc1nc2cnc(N3CCN(C)CC3)nc2n(C[C@H]2CCCO2)c1=O,-20.2%,
